The text below walks through data of PubChem BioAssay AID1851 (National Center for Advancing Translational Sciences (NCATS), 2009).

Out of some 16,000 compounds screened, about 5,100 (32%) were called active. About 25% were inconclusive and are not listed. This is one part of the list. Unmarked numbers belong to inactive results. The call rests on the fitted dose curve; in most records, active means well fitted curve in the direction sought with a large enough effect; inconclusive means small, poorly fitted or top-dose-only effect, or effect the other way; inactive means no such curve, though single readings can be large or run the other way.
On the % scale 0 is the no-effect control and ±100 the full control effect.

Sequence of Cytochrome P450 3A4 (Homo sapiens) (P08684 whole entry, looked up): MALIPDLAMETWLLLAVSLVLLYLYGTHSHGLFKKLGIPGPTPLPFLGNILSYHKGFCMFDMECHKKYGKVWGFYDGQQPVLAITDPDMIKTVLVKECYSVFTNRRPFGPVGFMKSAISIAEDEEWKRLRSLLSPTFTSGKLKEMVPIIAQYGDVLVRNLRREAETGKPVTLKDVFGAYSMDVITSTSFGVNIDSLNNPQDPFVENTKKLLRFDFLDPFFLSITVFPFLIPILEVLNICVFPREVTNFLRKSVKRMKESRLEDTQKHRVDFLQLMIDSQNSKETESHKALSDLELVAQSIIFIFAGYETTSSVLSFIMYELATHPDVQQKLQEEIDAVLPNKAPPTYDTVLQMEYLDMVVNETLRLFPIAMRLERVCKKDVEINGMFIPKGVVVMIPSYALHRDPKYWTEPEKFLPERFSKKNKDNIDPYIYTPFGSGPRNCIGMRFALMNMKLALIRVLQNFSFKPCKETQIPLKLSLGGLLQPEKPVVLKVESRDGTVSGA

The test addresses Cytochrome P450 3A4 (Homo sapiens) (UniProt P08684). In words: Cytochrome panel assay with activity outcomes. The settings on record: recombinant CYP, pro-luciferin dealkylation, luminescence, p450-cyp3a4; series mostly up to 57.1 µM; activity, negative = inhibition: at the top concentration.
In the case of `O=C(O)CCc1ccc(-c2ccccc2)[nH]1`, the activity, negative = inhibition was -13.2% [at 11.4 µM].

As to `O=c1n(-c2ccccc2)c(=O)n2n1CC[C@H]1/C(=N\OCc3ccccc3)[C@H]3O[C@@H]3[C@@H](O)[C@@H]12`, the activity, negative = inhibition was -7.77% [at 11.4 µM]. For `COc1cccc(C=NC=Nc2cccc(OC)c2)c1`, the AC50 is 20 µM (active). For the compound `COC(=O)c1nnn(Cc2ccccc2)c1N`, the “activity, negative = inhibition” value was -10.5%. Turning to `Cc1ccccc1OCC(O)Cn1c(NCc2ccccc2)nc2c1c(=O)[nH]c(=O)n2C` (stereo unspecified), the AC50 was 11.2 µM (active). Take `Cc1cc(N)n(-c2ccccc2)n1`: the “activity, negative = inhibition” value is -14.7%. Consider `CCOC(=O)C(NC(C)=O)C(OC(C)=O)c1cccc(N(CCO)CCO)c1` (stereo unspecified), for which the “activity, negative = inhibition” value was -20.2%. For `Fc1ccc(Nc2ccnc(-c3ccc4c(c3)OCO4)n2)cc1`, the AC50 is 2 µM (active).

`O=C(c1ccncc1)N1CCC2(CCCN(C(c3ccccc3)c3ccccc3)C2)CC1`: the AC50 is 1 µM (active). As to `COc1cccc(NC(=O)CSc2nc3ccccc3cc2Cc2ccccc2)c1`, the AC50 was 3.55 µM (active). On the same count and under the same terms, in the case of `CN(C)c1ccc(-c2ccc3ncnc(NCc4ccccc4)c3c2)cc1` it was 2.51 µM (active); in that of `Cc1cnc(CNc2nc(-c3ccoc3)nc3ccccc23)cn1`, 12.6 µM (active); in that of `COc1cc(CNCc2cccs2)ccc1OCC(=O)NC(C)(C)C`, 4.47 µM (active). As to `CCn1c(SCC(=O)NC2CCCCC2)nnc1-c1cc2cccc(OC)c2o1`, the AC50 was 10 µM (active). `Cc1ccc(C)c(-n2c(CNC(=O)c3ccco3)nnc2SCC(=O)N2CCc3ccccc32)c1`: the concentration at half-maximal activity (AC50) is 7.08 µM (active).

Turning to `CCCc1cc(C(=O)Cc2nc3ccccc3s2)c(O)cc1O`, the AC50 is 12.6 µM (active). With `COc1ccc(NC(=O)CSc2nc3ccccc3c(=O)n2CCC(=O)N2CCCCC2)cc1`, the AC50 is 2 µM (active).

On to `Cn1c(=O)n(C)c2cc(S(=O)(=O)O)ccc21`, for which the “activity, negative = inhibition” value was -5.49%. As for `CCOc1ccc(C(F)(F)F)cc1NC(C)=O`, the “activity, negative = inhibition” value was -25.1%. Same read-out and setting: as for `CCCCNC(=O)C(=O)NC(C)CCc1ccccc1` (stereo unspecified), the figure is 1.86%; as for `Cc1cccc(C(=O)NNC(=O)C2CCCO2)c1` (stereo unspecified), -2.87%. Consider `COc1ccc(-n2cnc3sc(-c4ccccc4)cc3c2=O)cc1`, for which the activity, negative = inhibition is 13% [at 2.29 µM]. For `CCOc1ccc(C(Nc2ccc(C)cc2)P2(=O)OCC(C)(C)CO2)cc1` (stereo unspecified), the AC50 was 3.98 µM (active). The same measure, in the same setting: as for `CC1=C(C(=O)Nc2ccccc2F)C(c2ccsc2)C2=C(CC(c3ccccc3)CC2=O)N1` (stereo unspecified), the figure is 3.55 µM (active). As to `CCNC(=S)N1CC(C)OC(C)C1` (stereo unspecified), the “activity, negative = inhibition” value is 1.05%. With `[Cu].[O-]/N=C1/C(=[OH+])Nc2ccccc21.[O-]Nc1c(O)[nH]c2ccccc12`, the activity, negative = inhibition was 1.34% [at 11.4 µM]. On the same count and under the same terms, as for `CC[N+](CC)(CC)CC[C@](O)(c1ccccc1)C1CCCCC1`, the figure is -16.7% [at 25.6 µM]. The same measure, in the same setting: as for `Cc1cccc(OCCn2c(S(=O)(=O)O)nc3ccccc32)c1`, the figure is -2.49%; as for `CCC(=O)Nc1nnc(C(C)(C)C)s1`, -12%. For `CCc1ccc(N(C(=O)c2csnn2)C(C(=O)NC(C)(C)C)c2ccncc2)cc1` (stereo unspecified), the AC50 was 3.98 µM (active).

Take `O=c1oc2cc(N=Cc3ccc4c(c3)OCO4)ccc2c2ccccc12`: the AC50 is 3.98 µM (active). For `COc1cccc(NC(=O)CSc2nnc(CN3CCOCC3)n2C)c1`, the “activity, negative = inhibition” value is -19.6%.

On to `O=C(NNC(=O)c1ccccc1)C(=O)N1CCCCC1`, for which the “activity, negative = inhibition” value was 11.6%. Same read-out and setting: as for `O=C(NCCOC12CC3CC(CC(C3)C1)C2)c1cccc(Br)c1`, the figure is -3.19% [at 2.29 µM]. For the compound `CCOc1ccc(OCC)c(-c2c(=O)n(OCc3ccccc3C(=O)OC)c3ccccc3[n+]2[O-])c1`, the AC50 was 14.1 µM (active). The same measure, in the same setting: as for `O=c1c2c(nc3c(-c4ccccc4)c[nH]n13)CCC2`, the entry is “inactive”.

On to `COc1cc(N=C(N)N=C(N)N)c2ncccc2c1`, for which the activity, negative = inhibition was -8.88% [at 11.4 µM]. On the same count and under the same terms, as for `O=C(O)c1ccc(NS(=O)(=O)Cc2ccccc2)cc1`, the figure is -11.2% [at 11.4 µM]. Turning to `CCC(=O)Nc1cc2c(cc1C(=O)c1ccccc1)OCCO2`, the activity, negative = inhibition is -4.4% [at 2.29 µM]. With `Cn1c(=O)cc(OCC(=O)NCc2cccnc2)c2ccccc21`, the AC50 was 12.6 µM (active).

Take `N#CCSc1nc2cc(C(=O)N3CCCC3)ccc2c(=O)n1Cc1ccccc1`: the AC50 was 12.6 µM (active).

On to `C/C(=N/S(=O)(=O)c1ccc(Cl)c(Cl)c1)OCC(C)(C)C`, for which the activity, negative = inhibition is -5.85% [at 11.4 µM]. As to `COc1ccc(CN(C(=O)Cc2cccs2)C(C(=O)NC2CCCC2)c2ccncc2)cc1` (stereo unspecified), the AC50 was 1 µM (active).

`C(=C\c1nnc(-c2cccs2)o1)/c1ccccc1`: the “activity, negative = inhibition” value was -17.5%. Same read-out and setting: in the case of `N[C@H](C(=O)O)c1nn[nH]n1` it was -1.46%; in that of `CC(C)=CCC/C(C)=C/CO/N=C1/C[C@@H](O)[C@@H](O)[C@@H]2[C@@H]3C(=O)N(C(C)(C)C)C(=O)[C@H]3CC[C@@H]12`, -26.7% [at 11.4 µM]; in that of `c1ccc(NCCSc2nc3ccccc3s2)cc1`, -25.9% [at 11.4 µM].

For `CCC(C)NC(=O)c1ccccc1NC(=O)Nc1ccccc1` (stereo unspecified), the “activity, negative = inhibition” value was -20%. Consider `CSc1ncnc2c1ncn2[C@@H]1O[C@@H](CO)[C@H](O)O[C@@H]1O`, for which the activity, negative = inhibition is -26.2% [at 11.4 µM].

Take `CCNc1nc(NCC)nc(N(C)N)n1`: the “activity, negative = inhibition” value is -10.2%. Same read-out and setting: in the case of `COc1cc(C=O)ccc1OCCCOc1ccccc1C(=O)O` it was -6.53%. Turning to `O=C(CSCc1cccc(Cl)c1)NCc1ccc2c(c1)OCO2`, the AC50 was 1.12 µM (active). As for `COc1cc(COc2cc(N)c(Cl)cc2C(=O)CCC2CCN(CCNS(C)(=O)=O)CC2)cc(OC)c1`, the AC50 was 2 µM (active).

On to `O=C(O)c1cccc2cccc(-c3cccc4cccc(C(=O)O)c34)c12`, for which the activity, negative = inhibition was -5.55% [at 11.4 µM]. Regarding `OCCSCc1cc(Cl)cc(Cl)c1O`, the activity, negative = inhibition is -27.9% [at 11.4 µM]. On the same count and under the same terms, as for `CN(C)CCn1c(C(=O)O)cc2ccccc21`, the figure is 6.42%. In the case of `N#Cc1ccccc1Sc1ccccc1N`, the AC50 was 17.8 µM (active). Turning to `CC(=O)OC[C@@H]1O[C@@H](O/N=C2/C[C@@H](O)[C@@H](O)[C@@H]3[C@@H]4C(=O)N(C(C)(C)C)C(=O)[C@H]4CC[C@@H]23)[C@H](OC(C)=O)[C@H](OC(C)=O)[C@@H]1OC(C)=O`, the activity, negative = inhibition is -3.46% [at 11.4 µM].

Turning to `O=C1C2ON(c3ccccc3)C(c3ccncc3)C2C(=O)N1c1ccccc1` (stereo unspecified), the concentration at half-maximal activity (AC50) was 14.1 µM (active). Turning to `CCCCCCCCCn1cc(C(C)=O)c(=O)[nH]c1=O`, the activity, negative = inhibition is -7.53% [at 2.29 µM]. The same measure, in the same setting: in the case of `CCOc1cc(/C=N/NC(=O)CN2CCCCC2)ccc1OCc1ccccc1` it was -6.35% [at 2.29 µM]; in that of `COc1ccc(NC(=O)c2ccc(-c3ccc(-c4noc(C)n4)cc3C)cc2)cc1N1CCN(C)CC1`, -16.4%. On to `COC(=O)C(C)Sc1ccc2nnc(-c3ccc(F)cc3)n2n1` (stereo unspecified), for which the “activity, negative = inhibition” value was -17.6%. As to `Cc1cc(Oc2ccccc2)nc(-c2ccccc2)n1`, the “activity, negative = inhibition” value was 12.9%.

Take `O=C(Nc1cccc(F)c1)/C(=C\c1ccco1)NC(=O)c1cccs1`: the activity, negative = inhibition is -8.91% [at 2.29 µM]. As to `CCCCCCCCCCCCC(=O)N1CCCC[C@H]1CNC(=O)[C@@H](N)CCCCN`, the “activity, negative = inhibition” value was -26.5%. With `COc1ccc(-c2nnn(CC(=O)N(CC(=O)NCCC(C)C)Cc3cccs3)n2)cc1OC`, the half-maximal activity concentration (AC50) was 12.6 µM (active).

With `CCn1c(-c2ccoc2C)n[nH]c1=S`, the “activity, negative = inhibition” value is -8%. On the same count and under the same terms, in the case of `O=c1[nH]c2ccccc2c2ccccc12` it was -20.3%. On the same count and under the same terms, in the case of `CN1CCc2nc(N)nc(-c3nc(N)nc4c3CN(C)CC4)c2C1` it was 3.49% [at 11.4 µM]. In the case of `COCCNc1ncnc2ccc(-c3cccc(OC)c3)cc12`, the AC50 was 12.6 µM (active).

Turning to `Cc1ccc(SCc2[nH]nc3c2C(C(C)C)C(C#N)=C(N)O3)cc1` (stereo unspecified), the activity, negative = inhibition was -16.4% [at 2.29 µM]. Consider `Cc1cc(Cl)ccc1OCC(=O)NCc1ccncc1`, for which the AC50 is 1.41 µM (active). In the case of `O=C(N/N=C1/C[C@@H](O)[C@@H](O)[C@@H]2[C@@H]3C(=O)N(Cc4ccc5c(c4)OCO5)C(=O)[C@H]3CC[C@H]12)OCc1ccccc1`, the AC50 was 3.98 µM (active). Same read-out and setting: in the case of `CCOC(=O)C(=CNc1cccc(C)c1C)C(=O)OCC` it was 15.8 µM (active). Take `Cc1ccc(C)c(NC(=O)Cn2nnc(C(=O)NCc3cccs3)c2N)c1`: the “activity, negative = inhibition” value is -15.7%. Take `O=C(CCN1C(=O)C2C3C=CC(C3)C2C1=O)Nc1c(F)cccc1F` (stereo unspecified): the AC50 was 3.98 µM (active).

For `CCC/C=C(\CCC)C(NS(=O)(=O)CC12CCC(CC1=O)C2(C)C)c1ccc(C(=O)OC)cc1` (stereo unspecified), the concentration at half-maximal activity (AC50) was 3.98 µM (active).

Consider `COc1ccc(NC(=O)N2CCC3(CC2)CCN(S(C)(=O)=O)CC3)cc1`, for which the “activity, negative = inhibition” value was -21.9%. For `CCOC(=O)C(C(=O)NCc1ccc(C)cc1)c1ncc(C(F)(F)F)cc1Cl` (stereo unspecified), the half-maximal activity concentration (AC50) is 1.26 µM (active). `COc1cc(OC)cc(C(=O)NCC(=O)OC2CCOC2=O)c1` (stereo unspecified): the AC50 is 25.1 µM (active).

As for `CCOc1ccc(CC(=O)Nc2sc(Cc3ccccc3)c(C)c2C(N)=O)cc1OCC`, the AC50 was 20 µM (active).

Regarding `COC(=O)N1CC(=O)N(OC)C1c1ccc(Cl)cc1Cl` (stereo unspecified), the “activity, negative = inhibition” value was 0.907%.

For `CC12CC(NC(=O)N1c1cccc(C(=O)NCc3ccccc3)c1)c1ccccc1O2` (stereo unspecified), the “activity, negative = inhibition” value was -2.24%. For the compound `O=C(NCC1CCCO1)C1CCC(=O)N1CCc1ccccc1` (stereo unspecified), the “activity, negative = inhibition” value is -13.8%. As for `O=C(CC(=O)NN=C1CCCC1)NCCc1ccccc1`, the “activity, negative = inhibition” value is 4.31% [at 2.29 µM]. As for `CCOC(=O)NNc1nncc2ccccc12`, the activity, negative = inhibition was 3.81% [at 25.6 µM]. As for `COc1ccc(C(NC(=O)c2ccc(-c3ccccc3)cc2)c2ccccc2)cc1` (stereo unspecified), the AC50 is 0.0355 µM (active).

On to `O=C(NCc1cccc(C(F)(F)F)c1)c1cc(Cl)cc(Cl)c1`, for which the AC50 is 14.1 µM (active). In the case of `CC(C)c1cccc2cc3c(nc12)-c1cccc(=O)n1C3`, the AC50 is 15.8 µM (active).

For the compound `O=[N+]([O-])c1ccccc1N/N=C/c1c[nH]c2ccccc12`, the AC50 was 25.1 µM (active). Regarding `O=C(Nc1ccc(Cl)cc1)OCc1cc(-c2ccccc2Cl)on1`, the activity, negative = inhibition was 28.2% [at 2.29 µM]. Regarding `O=C(COc1ccc([N+](=O)[O-])cc1)Nc1ccc(C(=O)NCc2cccnc2)cc1`, the half-maximal activity concentration (AC50) is 12.6 µM (active).

In the case of `CCc1ccc(N2CC(C(=O)NC3=NCCS3)CC2=O)cc1` (stereo unspecified), the activity, negative = inhibition was 3.42% [at 2.29 µM]. With `Cc1ccc(C2NC(c3ccc(C)cc3)C(C)C(=NO)C2C)cc1` (stereo unspecified), the AC50 is 14.1 µM (active). On to `Cc1noc(C)c1C(=O)N1CCC2(CCCN(C(c3ccccc3)c3ccccc3)C2)CC1`, for which the “activity, negative = inhibition” value is -26.6%.
